From the supplement of paper PMC10849652
Of roughly 7,900 targets only a part is listed; those with a hit were picked by preference. About 0.6% of all pairs of compound and target were hits. Unmarked numbers belong to inactive results.

Compound: CN(CCOC1=CC=C(C=C1)C[C@H]2C(=O)NC(=O)S2)C3=CC=CC=N3 (racemic) [rosiglitazone]
Experiment: log2 fold change, soluble protein after heating vs DMSO (PISA); higher = thermal stabilisation; K562 cells, 10 uM, 30 min; active = over 0.2 and 3.5 SD of the protein, either way, in both replicates (recomputed)
Procedure, shortened: (§1)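 Values are thermal stability changes relative to control samples and are taken from duplicates. They are stated as log2 fold changes. Before quantification by TMTpro 16plex LC-MS/MS with equalised channel sums, K562 cells at 2×10^6 cells/mL were treated with 10 μM compound for 30 min, heated in aliquots for 3 min across 48°C-58°C, pooled, extracted in PBS with 0.5% NP-40 at 4°C, and centrifuged at 21,000xg for 90 min to give the soluble supernatant.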

UniProt Q9UKL0, sequence (Q9UKL0 whole entry, looked up): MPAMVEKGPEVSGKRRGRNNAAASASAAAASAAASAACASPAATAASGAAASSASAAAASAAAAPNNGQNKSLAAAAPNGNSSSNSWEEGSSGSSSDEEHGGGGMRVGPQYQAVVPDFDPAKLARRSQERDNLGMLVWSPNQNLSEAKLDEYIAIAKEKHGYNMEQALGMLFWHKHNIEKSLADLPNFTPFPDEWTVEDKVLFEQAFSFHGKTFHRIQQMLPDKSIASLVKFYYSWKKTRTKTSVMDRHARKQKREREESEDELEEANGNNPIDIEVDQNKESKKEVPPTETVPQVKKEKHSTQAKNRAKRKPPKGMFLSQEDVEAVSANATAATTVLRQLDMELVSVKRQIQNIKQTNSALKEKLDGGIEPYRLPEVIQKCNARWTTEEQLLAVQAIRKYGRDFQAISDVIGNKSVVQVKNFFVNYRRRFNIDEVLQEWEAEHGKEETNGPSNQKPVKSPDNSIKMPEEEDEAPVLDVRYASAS
UniProt Q9UBS8, sequence (Q9UBS8 whole entry, looked up): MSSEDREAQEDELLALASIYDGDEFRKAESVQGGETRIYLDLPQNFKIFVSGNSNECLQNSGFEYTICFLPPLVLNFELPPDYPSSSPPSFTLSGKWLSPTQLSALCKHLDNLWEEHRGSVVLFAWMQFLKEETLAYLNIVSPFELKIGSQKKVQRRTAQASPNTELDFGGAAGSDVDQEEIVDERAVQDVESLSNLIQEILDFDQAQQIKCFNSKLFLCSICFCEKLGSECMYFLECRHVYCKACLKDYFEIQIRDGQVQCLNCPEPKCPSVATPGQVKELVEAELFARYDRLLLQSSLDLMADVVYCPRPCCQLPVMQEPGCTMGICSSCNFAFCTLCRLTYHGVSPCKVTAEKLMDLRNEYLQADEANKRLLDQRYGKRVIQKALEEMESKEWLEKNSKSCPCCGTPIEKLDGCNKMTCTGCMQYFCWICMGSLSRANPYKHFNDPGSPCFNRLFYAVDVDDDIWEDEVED
UniProt Q9UPN6, sequence (Q9UPN6 whole entry, looked up): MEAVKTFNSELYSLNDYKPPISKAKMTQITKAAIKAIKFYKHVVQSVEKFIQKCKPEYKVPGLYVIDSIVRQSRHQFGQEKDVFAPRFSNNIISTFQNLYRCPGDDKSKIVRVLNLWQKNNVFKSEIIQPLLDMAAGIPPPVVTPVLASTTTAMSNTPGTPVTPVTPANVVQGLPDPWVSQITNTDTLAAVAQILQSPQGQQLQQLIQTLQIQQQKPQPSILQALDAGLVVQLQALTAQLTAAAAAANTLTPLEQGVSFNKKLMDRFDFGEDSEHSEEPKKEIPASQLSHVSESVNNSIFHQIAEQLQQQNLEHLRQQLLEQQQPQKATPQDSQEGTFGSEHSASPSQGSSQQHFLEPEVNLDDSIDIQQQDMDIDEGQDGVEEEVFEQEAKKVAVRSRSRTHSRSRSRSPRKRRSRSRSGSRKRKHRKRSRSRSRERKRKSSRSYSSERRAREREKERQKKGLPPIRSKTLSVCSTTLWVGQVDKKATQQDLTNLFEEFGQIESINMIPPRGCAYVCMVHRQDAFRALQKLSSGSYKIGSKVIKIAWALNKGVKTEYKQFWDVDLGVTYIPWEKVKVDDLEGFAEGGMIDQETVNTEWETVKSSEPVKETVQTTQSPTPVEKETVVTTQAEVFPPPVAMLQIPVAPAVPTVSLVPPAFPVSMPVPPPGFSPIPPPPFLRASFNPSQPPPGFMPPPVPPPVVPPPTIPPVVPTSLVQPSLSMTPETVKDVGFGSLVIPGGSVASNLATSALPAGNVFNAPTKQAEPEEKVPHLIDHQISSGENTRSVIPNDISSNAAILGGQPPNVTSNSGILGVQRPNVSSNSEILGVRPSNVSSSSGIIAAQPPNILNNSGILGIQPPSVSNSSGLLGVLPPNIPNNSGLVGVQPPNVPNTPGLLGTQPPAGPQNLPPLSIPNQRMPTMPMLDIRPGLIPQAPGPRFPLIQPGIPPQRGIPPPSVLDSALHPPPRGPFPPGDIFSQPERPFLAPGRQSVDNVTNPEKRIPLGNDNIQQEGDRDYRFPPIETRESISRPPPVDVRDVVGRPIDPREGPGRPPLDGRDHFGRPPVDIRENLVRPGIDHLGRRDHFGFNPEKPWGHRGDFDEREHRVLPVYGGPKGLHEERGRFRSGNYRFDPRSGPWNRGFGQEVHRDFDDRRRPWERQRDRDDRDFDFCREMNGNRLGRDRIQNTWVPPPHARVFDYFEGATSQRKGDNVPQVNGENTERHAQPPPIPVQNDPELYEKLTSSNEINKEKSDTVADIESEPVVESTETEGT
UniProt Q15418, sequence (Q15418 whole entry, looked up): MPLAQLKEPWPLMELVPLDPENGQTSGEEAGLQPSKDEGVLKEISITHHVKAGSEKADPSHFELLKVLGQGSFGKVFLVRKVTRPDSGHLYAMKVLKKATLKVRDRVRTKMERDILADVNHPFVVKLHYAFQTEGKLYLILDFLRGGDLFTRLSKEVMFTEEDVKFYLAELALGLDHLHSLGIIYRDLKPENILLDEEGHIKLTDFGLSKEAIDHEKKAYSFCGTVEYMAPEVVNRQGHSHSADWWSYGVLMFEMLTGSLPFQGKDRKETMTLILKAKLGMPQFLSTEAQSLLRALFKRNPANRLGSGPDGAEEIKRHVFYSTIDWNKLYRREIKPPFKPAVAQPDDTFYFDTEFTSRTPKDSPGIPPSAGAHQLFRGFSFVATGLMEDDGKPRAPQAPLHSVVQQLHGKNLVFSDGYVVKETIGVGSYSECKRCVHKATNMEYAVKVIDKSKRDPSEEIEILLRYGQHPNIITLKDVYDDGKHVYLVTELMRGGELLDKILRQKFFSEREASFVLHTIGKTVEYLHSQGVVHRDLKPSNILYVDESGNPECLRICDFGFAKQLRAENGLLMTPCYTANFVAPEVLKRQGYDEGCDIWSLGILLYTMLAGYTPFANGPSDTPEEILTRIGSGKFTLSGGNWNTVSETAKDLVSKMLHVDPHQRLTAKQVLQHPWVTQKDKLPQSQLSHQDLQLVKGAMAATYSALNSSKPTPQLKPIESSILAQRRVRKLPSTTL
UniProt Q96I25, sequence (Q96I25 whole entry, looked up): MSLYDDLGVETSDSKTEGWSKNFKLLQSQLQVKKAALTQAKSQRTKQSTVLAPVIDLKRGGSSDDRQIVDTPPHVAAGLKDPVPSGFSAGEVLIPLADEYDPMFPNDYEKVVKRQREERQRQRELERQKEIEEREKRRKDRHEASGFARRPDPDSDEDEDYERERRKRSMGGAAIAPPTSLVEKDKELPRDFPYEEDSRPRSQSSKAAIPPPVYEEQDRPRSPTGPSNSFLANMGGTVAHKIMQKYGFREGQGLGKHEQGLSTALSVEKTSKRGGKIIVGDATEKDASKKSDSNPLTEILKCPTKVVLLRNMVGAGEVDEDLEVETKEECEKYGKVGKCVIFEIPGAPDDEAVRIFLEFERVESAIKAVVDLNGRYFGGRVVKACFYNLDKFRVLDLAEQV
UniProt P63208, sequence (P63208 whole entry, looked up): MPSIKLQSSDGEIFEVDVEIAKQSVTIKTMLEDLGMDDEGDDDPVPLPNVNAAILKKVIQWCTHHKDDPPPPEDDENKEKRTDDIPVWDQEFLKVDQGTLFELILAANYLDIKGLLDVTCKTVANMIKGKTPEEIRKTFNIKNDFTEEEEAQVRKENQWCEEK
UniProt Q15436, sequence (Q15436 whole entry, looked up): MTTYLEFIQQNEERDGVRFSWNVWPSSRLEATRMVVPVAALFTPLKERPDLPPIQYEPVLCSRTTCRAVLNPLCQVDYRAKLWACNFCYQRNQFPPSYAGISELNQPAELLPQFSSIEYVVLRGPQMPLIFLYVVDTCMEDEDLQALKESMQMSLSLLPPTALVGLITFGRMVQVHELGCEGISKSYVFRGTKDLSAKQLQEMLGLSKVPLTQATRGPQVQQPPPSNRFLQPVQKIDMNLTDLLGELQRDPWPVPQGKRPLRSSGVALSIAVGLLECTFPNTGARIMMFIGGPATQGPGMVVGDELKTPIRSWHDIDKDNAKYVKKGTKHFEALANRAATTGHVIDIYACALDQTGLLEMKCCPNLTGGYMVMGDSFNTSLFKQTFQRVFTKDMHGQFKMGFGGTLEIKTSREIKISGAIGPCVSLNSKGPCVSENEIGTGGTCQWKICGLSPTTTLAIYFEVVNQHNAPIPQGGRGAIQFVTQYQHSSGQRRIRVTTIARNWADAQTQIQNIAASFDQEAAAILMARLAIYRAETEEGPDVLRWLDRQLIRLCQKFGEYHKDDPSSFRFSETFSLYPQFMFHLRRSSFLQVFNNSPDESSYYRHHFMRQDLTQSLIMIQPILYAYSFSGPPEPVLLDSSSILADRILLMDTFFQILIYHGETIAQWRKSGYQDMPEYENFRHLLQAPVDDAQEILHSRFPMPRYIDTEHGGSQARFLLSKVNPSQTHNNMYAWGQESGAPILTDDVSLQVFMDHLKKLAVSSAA
UniProt Q15382, sequence (Q15382 whole entry, looked up): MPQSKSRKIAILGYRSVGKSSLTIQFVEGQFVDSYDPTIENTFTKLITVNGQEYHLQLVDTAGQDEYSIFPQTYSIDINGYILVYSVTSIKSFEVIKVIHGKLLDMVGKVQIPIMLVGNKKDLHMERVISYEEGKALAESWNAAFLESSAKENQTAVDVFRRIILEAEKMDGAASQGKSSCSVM
UniProt Q9NW64, sequence (Q9NW64 whole entry, looked up): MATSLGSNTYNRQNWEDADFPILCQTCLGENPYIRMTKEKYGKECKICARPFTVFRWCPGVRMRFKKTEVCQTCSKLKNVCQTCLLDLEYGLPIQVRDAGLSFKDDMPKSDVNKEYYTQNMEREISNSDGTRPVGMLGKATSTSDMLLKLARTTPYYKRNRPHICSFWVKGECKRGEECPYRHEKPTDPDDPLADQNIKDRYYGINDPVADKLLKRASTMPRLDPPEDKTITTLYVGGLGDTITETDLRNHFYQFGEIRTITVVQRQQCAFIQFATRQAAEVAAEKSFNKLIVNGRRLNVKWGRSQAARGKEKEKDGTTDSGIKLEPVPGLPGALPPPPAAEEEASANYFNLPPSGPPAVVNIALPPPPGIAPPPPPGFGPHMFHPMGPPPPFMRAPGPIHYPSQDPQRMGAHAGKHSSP

Target | log2 fold change
RBM22 (UniProt Q9NW64) | 0.005
RUFY1 (UniProt Q96T51) | 0.036
RARS (UniProt P54136) | 0.034
RHEB (UniProt Q15382) | 0.026
RALA (UniProt P11233) | -0.021
SDHAF2 (UniProt Q9NX18) | 0.02
ROCK2 (UniProt O75116) | 0.177
RPS18 (UniProt P62269) | -0.11
RPS20 isoform 2 (UniProt P60866) | -0.037
RBM12 (UniProt Q9NTZ6) | 0.087
RPS6KA2 isoform 2 (UniProt Q15349) | 0.072
SEH1L isoform 1 (UniProt Q96EE3) | -0.01
SCAF11 (UniProt Q99590) | -0.04
SLC12A9 (UniProt Q9BXP2) | 0.034
RNF14 (UniProt Q9UBS8) | 0.032
RARS2 (UniProt Q5T160) | 0.019
SDHC (UniProt Q99643) | 0.064

Target | log2 fold change
RBM17 (UniProt Q96I25) | 0.099
RPS6KA1 isoform 2 (UniProt Q15418) | 0.044
RB1CC1 (UniProt Q8TDY2) | 0.01
RECQL (UniProt P46063) | 0.032
SHROOM2 (UniProt Q13796) | 0.058
SLBP (UniProt Q14493) | -0.048
SEC23A (UniProt Q15436) | -0.011
SCAF8 isoform 2 (UniProt Q9UPN6) | 0.091
RIPK1 (UniProt Q13546) | 0.111
RBM25 (UniProt P49756) | -0.019
RAC3 (UniProt P60763) | 0
SIDT2 isoform 2 (UniProt Q8NBJ9) | 0.019
RCOR1 (UniProt Q9UKL0) | 0.077
SKP1 (UniProt P63208) | -0.02
SEC31A (UniProt O94979) | 0.018
RPS9 (UniProt P46781) | -0.078
RSL1D1 (UniProt O76021) | -0.299

Compound: CN1C2=C(C3=C1C(=O)N(N=C3)CC4=CC(=CC=C4)N)SC(=C2)S(=O)C
Experiment: as above
Procedure, shortened: as §1

Target | log2 fold change
RBM22 (UniProt Q9NW64) | 0.011
RUFY1 (UniProt Q96T51) | 0.032
RARS (UniProt P54136) | 0.26
RHEB (UniProt Q15382) | -0.068
RALA (UniProt P11233) | -0.115
SDHAF2 (UniProt Q9NX18) | 0.037
ROCK2 (UniProt O75116) | -0.02
RPS18 (UniProt P62269) | 0.096
RPS20 isoform 2 (UniProt P60866) | 0.091
RBM12 (UniProt Q9NTZ6) | -0.033
RPS6KA2 isoform 2 (UniProt Q15349) | -0.038
SEH1L isoform 1 (UniProt Q96EE3) | -0.054
SCAF11 (UniProt Q99590) | 0.148
SLC12A9 (UniProt Q9BXP2) | -0.075
RNF14 (UniProt Q9UBS8) | -0.049
RARS2 (UniProt Q5T160) | -0.065
SDHC (UniProt Q99643) | -0.068

Target | log2 fold change
RBM17 (UniProt Q96I25) | 0.088
RPS6KA1 isoform 2 (UniProt Q15418) | -0.032
RB1CC1 (UniProt Q8TDY2) | 0.047
RECQL (UniProt P46063) | -0.076
SHROOM2 (UniProt Q13796) | -0.103
SLBP (UniProt Q14493) | 0.113
SEC23A (UniProt Q15436) | -0.027
SCAF8 isoform 2 (UniProt Q9UPN6) | -0.045
RIPK1 (UniProt Q13546) | 0.022
RBM25 (UniProt P49756) | 0.086
RAC3 (UniProt P60763) | -0.095
SIDT2 isoform 2 (UniProt Q8NBJ9) | 0.024
RCOR1 (UniProt Q9UKL0) | -0.024
SKP1 (UniProt P63208) | -0.126
SEC31A (UniProt O94979) | 0.051
RPS9 (UniProt P46781) | 0.174
RSL1D1 (UniProt O76021) | 0.374

Compound: CN1CCC(CNc2ccc3ncc(-c4cccc(OC(F)(F)F)c4)n3n2)CC1
Experiment: as above
Procedure, shortened: as §1

Target | log2 fold change
RBM22 (UniProt Q9NW64) | -0.003
RUFY1 (UniProt Q96T51) | -0.058
RARS (UniProt P54136) | -0.111
RHEB (UniProt Q15382) | -0.003
RALA (UniProt P11233) | 0.434 (active)
SDHAF2 (UniProt Q9NX18) | 0.045
ROCK2 (UniProt O75116) | -0.042
RPS18 (UniProt P62269) | 0.11
RPS20 isoform 2 (UniProt P60866) | 0.063
RBM12 (UniProt Q9NTZ6) | -0.139
RPS6KA2 isoform 2 (UniProt Q15349) | -0.313
SEH1L isoform 1 (UniProt Q96EE3) | 0.027
SCAF11 (UniProt Q99590) | 0.25
SLC12A9 (UniProt Q9BXP2) | -0.136
RNF14 (UniProt Q9UBS8) | -0.025
RARS2 (UniProt Q5T160) | -0.143
SDHC (UniProt Q99643) | 0.023

Target | log2 fold change
RBM17 (UniProt Q96I25) | -0.037
RPS6KA1 isoform 2 (UniProt Q15418) | -0.438 (active)
RB1CC1 (UniProt Q8TDY2) | -0.116
RECQL (UniProt P46063) | 0.058
SHROOM2 (UniProt Q13796) | -0.094
SLBP (UniProt Q14493) | -0.291 (active)
SEC23A (UniProt Q15436) | 0.042
SCAF8 isoform 2 (UniProt Q9UPN6) | 0.015
RIPK1 (UniProt Q13546) | -0.099
RBM25 (UniProt P49756) | -0.07
RAC3 (UniProt P60763) | 0.035
SIDT2 isoform 2 (UniProt Q8NBJ9) | -0.02
RCOR1 (UniProt Q9UKL0) | -0.037
SKP1 (UniProt P63208) | 0.244
SEC31A (UniProt O94979) | -0.11
RPS9 (UniProt P46781) | 0.146
RSL1D1 (UniProt O76021) | 0.591
